# PubChem BioAssay (NCATS)
# Results filed as inconclusive are left out. The source made the active and inactive calls. Calls come from the whole dose curve; as a rule, active = well fitted inhibition curve with a large enough effect in the main read-out, with a control signal flat (not every such curve was filed as active); inconclusive = small, poorly fitted or top-dose-only effect, or effect the other way, or a change in a side signal; inactive = no such curve, though single readings can be large or run the other way.
# Assay: Nrf2 qHTS screen for inhibitors: Validation (AID 493153);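 for activity change, negative = inhibition: A549 cells with ARE-driven firefly luciferase reporter reporting Nrf2 activity; % of control where 0% means no effect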
# Conditions: A549 ARE-Fluc reporter, 18-24 h; Potency: luciferase luminescence; viability change: measured here: cytotoxicity max response; luciferase luminescence, at 46.1 µM (top of the series); activity change, negative = inhibition: at the top concentration
# Description: NIH Molecular Libraries Probe Production Network [MLPCN] NIH Chemical Genomics Center [NCGC] MLPCN Grant: R03-MH092170-01 Assay Provider: Shyam Biswal, Johns Hopkins University Assay Overview: Nrf2 is a transcription factor that maintains cellular redox homoestasis and protects cells from xenobiotics. Nrf2 binds to the antioxidant response element (ARE) to induce gene expression of a broad spectrum of genes that encode for antioxidants. […] Finding a small molecule that act as an inhibitor of Nrf2 function would represent a novel therapeutic target that could lead to improvement in survival of patients undergoing chemo- and/or radio- therapy. 1. Shibata, T., et al., Genetic Alteration of Keap1 Confers Constitutive Nrf2 Activation and Resistance to Chemotherapy in Gallbladder Cancer. Gastroenterology, 2008. 2. Sjoblom, T., et al., The consensus coding sequences of human breast and colorectal cancers. Science, 2006. 314(5797): p. 268-74.
# Assay Protocol Summary: A concentration-response assay was performed with A549 ARE_Fluc cells which are suspended in 5% FBS OPTI-MEM. Five uL were dispensed into 1536-well white TC-treated plate using the Kalypsys dispenser to achieve a density of 5000 cells/well in all columns except column 1. The plate is incubated at 37deg C at 5% CO2 for 2 hours before 23 nL of compounds are added with the Kalypsys pin tool equipped with a 1,536-pin array containing 10-nL slotted pins (FP1S10, 0.457-mm diameter, 50.8 mm long; V&P Scientific). The control compounds Budesonide and Staurosporine are both added at a concentration of 2mM and Budesonide is also added as a 1:10 titration, starting at 200uM, to achieve dose-response. After an 18-24 hour incubation at 37deg C at 5% CO2, 5ul of medium is added to column 1. Afterwards 1ul of 5x of CellTiter-Fluor (Promega) is added to every well. The plate is then incubated at 37deg C at 5% CO2 for 30 minutes before they are read on the ViewLux (Perkin Elmer) for a fluorescent read Ex=405(10)/Em=525(10) for a 3 second exposure, 2x binning, and high gain. Then 3 uL of 3x BugLite is dispensed into all wells and the plate is incubated at ambient room temperature for 15 minutes. Afterwards another ViewLux read is performed using the clear filter to get a luminescent read with the settings of 40 second exposure, 2x binning, and high gain. Cytotoxicity is assessed through the first fluorescent read and then biochemical activity against Nrf2 is measured in the luminescent read.
# Potency is the fitted concentration of half-maximal effect.
Compound,viability change,"activity change, negative = inhibition",Potency
Fc1ccc([C@@H]2CCNC[C@H]2COc2ccc3c(c2)OCO3)cc1,10.5%,-8.77% (inactive),
COc1ccccc1OCC(O)CN1CCN(CC(=O)Nc2c(C)cccc2C)CC1 (stereo not given),-3.01%,-9.23% (inactive),
CC[N+](CC)(CC)CCOc1cccc(OCC[N+](CC)(CC)CC)c1OCC[N+](CC)(CC)CC,5.55%,-1% (inactive),
CC(C)(Oc1ccc(C2CC2(Cl)Cl)cc1)C(=O)O (stereo not given),9.29%,-1.65% (inactive),
COc1cc2nc(N3CCN(C(=O)C4COc5ccccc5O4)CC3)nc(N)c2cc1OC (stereo not given),-11.8%,-2.7% (inactive),
O=C(CCCN1CCC(O)(c2ccc(Cl)cc2)CC1)c1ccc(F)cc1,2.46%,11% (inactive),
Nc1ccn([C@H]2CC[C@@H](CO)O2)c(=O)n1,-1.24%,-2.01% (inactive),
Cn1c(=O)c2c(ncn2C)n(C)c1=O,-2.67%,2.14% (inactive),
C[C@](N)(Cc1ccc(O)c(O)c1)C(=O)O,0.569%,2.42% (inactive),
CC1COc2c(N3CCN(C)CC3)c(F)cc3c(=O)c(C(=O)O)cn1c23 (stereo not given),6.09%,8.31% (inactive),
Cc1ccc(C(=O)Nc2ccc(S(=O)(=O)O)c3cc(S(=O)(=O)O)cc(S(=O)(=O)O)c23)cc1NC(=O)c1cccc(NC(=O)Nc2cccc(C(=O)Nc3cc(C(=O)Nc4ccc(S(=O)(=O)O)c5cc(S(=O)(=O)O)cc(S(=O)(=O)O)c45)ccc3C)c2)c1,-15.2%,27% (inactive),
CCN1CCCC1CNC(=O)c1cc(S(=O)(=O)CC)c(N)cc1OC (stereo not given),7.74%,0.0156% (inactive),
O=C1N(c2ccccc2)c2ccccc2C1(Cc1ccncc1)Cc1ccncc1,10.1%,10.5% (inactive),
N[C@@H](Cc1c[nH]c2ccc(O)cc12)C(=O)O,-8.24%,4.6% (inactive),
O=C1Cc2cc(CCN3CCN(c4nsc5ccccc45)CC3)c(Cl)cc2N1,-17.6%,-11.4% (inactive),
CC#C[C@]1(O)CC[C@H]2[C@@H]3CCC4=CC(=O)CCC4=C3[C@@H](c3ccc(N(C)C)cc3)C[C@@]21C,-7.52%,,23.1 µM (active)
CN(C)c1nc(N(C)C)nc(N(C)C)n1,0%,15.9% (inactive),
CCc1cccc2c3c([nH]c12)C(CC)(CC(=O)O)OCC3 (stereo not given),-5.62%,0% (inactive),
COc1nc(C)nc(Cl)c1NC1=NCCN1,4.38%,10.9% (inactive),
OCCN1CCN(CCCN2c3ccccc3Sc3ccc(C(F)(F)F)cc32)CC1,1.55%,7.08% (inactive),
